Test results: PubChem BioAssay (Tox21)
Values joined by “and” are separate entries in the source; they are usually repeats but may differ in a detail not shown here. Identical values can stand only once. Inconclusive results are not listed. Values without a mark were called inactive. Active and inactive are the calls of the source. The call rests on the fitted dose curve.
On the % scale 0 is the no-effect control and ±100 the full control effect; potency means the concentration at half of the fitted maximal effect.

Experiment: qHTS assay for small molecules that induce genotoxicity in human embryonic kidney cells expressing luciferase-tagged ATAD5 - cell viability (AID 651634); further: nearly all actives have a fitted effect of over 25% in size
Details: HEK293T ATAD5-luc cells viability, CellTiter-Fluor, 15.5 h; series mostly up to 83.3 µM; activity, negative = cytotoxicity: at the top concentration
Source text: National Center for Advancing Translational Sciences [NCATS]
NIH Chemical Genomics Center [NCGC]
U.S. Environmental Protection Agency [EPA]
National Institutes of Environmental Health Sciences [NIEHS]
National Toxicology Program [NTP]
U.S. Food and Drug Administration [FDA]
Enhanced Level of Genome Instability Gene 1 (ELG1; human ATAD5) protein levels increase in response to various types of DNA damage. Using a luciferase reporter-gene tagged with ElG1, a cell-based assay [developed by Kyungjae Myung, NHGRI, NIH] was used to measure the induction of ATAD5 in human embryonic kidney cells (HEK293T). So, increase in luciferase activity can be used to identify the compounds that cause genetic stress. In addition to genotoxicity, these cells were also used to test for cytotoxicity by measuring the protease activity within live cells.
Tox21 Assay Protocol Summary:
For cytotoxicity screening, 2,000 cells in 5 uL/well were dispensed into white, solid-bottom 1536-well plates using a Multidrop Combi (Thermo Scientific) dispenser. Following transfer of 23 nL compound or DMSO vehicle by a pin tool, the plates were incubated 15.5 hr at 37C and 5% CO2. 1 ul CellTiter-Fluor reagent (Promega, Madison, WI) was then added to each plate and following 30 min incubation at 37C, fluorescence intensity was quantified on a ViewLux CCD-based plate reader.
For Cc1ccc(C)c2ccccc12, the “activity, negative = cytotoxicity” value was 13.3%. With CN the “activity, negative = cytotoxicity” value was 5.97% [at 95.3 µM]. With COP(=O)(OC)Oc1ccc([N+](=O)[O-])cc1 the “activity, negative = cytotoxicity” value was -26.5%. With CC(O)C(=O)[O][Hg][c]1ccccc1 (stereo not given) the Potency was 969 nM (active). For CC(C)N(C(=O)SC/C(Cl)=C/Cl)C(C)C, the Potency was 48900 nM (active). In the case of CC(=O)O.CC(=O)O.CC(=O)O.CC(=O)O.CC(=O)O.CC(=O)O.CC(=O)O.O.O.[Cr].[Cr].[Cr], the “activity, negative = cytotoxicity” value was 5.14%. In the case of C#CCC1=C(C)C(OC(=O)C2C(C=C(C)C)C2(C)C)CC1=O (stereo not given), the “activity, negative = cytotoxicity” value was 8.74%. In the case of CC(C)N(C(=O)CCl)c1ccccc1, the Potency was 27.3 µM (active) and 38.6 µM (active). In the case of O=[N+]([O-])c1ccccc1-c1ccccc1, the “activity, negative = cytotoxicity” value was 7.95%. In the case of CC1(C)[C@H](/C=C2\CCSC2=O)[C@@H]1C(=O)OCc1coc(Cc2ccccc2)c1, the “activity, negative = cytotoxicity” value was 17.6%. With O=c1[nH]c(Cl)c(Cl)cc1Cl the “activity, negative = cytotoxicity” value was 8.75%. For COC(=O)/C=C(\C)OP(=O)(OC)OC, the “activity, negative = cytotoxicity” value was -3.21%. Molecule CC(=O)[O-].CC(=O)[O-].CC(=O)[O-].[Sb+3] has an activity, negative = cytotoxicity of 20.6% [at 8.08 µM]. For N#Cc1ccc(N(CC(N)=O)CC(F)(F)F)cc1C(F)(F)F, the “activity, negative = cytotoxicity” value was 10.7%. In the case of COC(=O)c1ccccc1S(=O)(=O)NC(=O)Nc1nc(C)nc(OC)n1, the “activity, negative = cytotoxicity” value was -5.71%. With N#Cc1sc2c(=O)c3ccccc3c(=O)c=2sc1C#N the “activity, negative = cytotoxicity” value was 89.8%. For CCCCCCCCCCCCCCn1cc[n+](C)c1, the Potency was 61300 nM (active). For CC(C)C(Nc1ccc(C(F)(F)F)cc1Cl)C(=O)OC(C#N)c1cccc(Oc2ccccc2)c1 (stereo not given), the “activity, negative = cytotoxicity” value was 18.5% [at 95.3 µM]. In the case of COc1ccc2c3c1O[C@H]1[C@H](O)CC[C@H]4[C@@H](C2)N(C)CC[C@@]341, the “activity, negative = cytotoxicity” value was 7.26%. With C=C(C)C(=O)[O][Sn]([CH2]CCC)([CH2]CCC)[CH2]CCC the Potency was 611 nM (active). For CC(C)c1c(CN(C)C(C)Cc2ccccc2)n(C)n(-c2ccccc2)c1=O (stereo not given), the “activity, negative = cytotoxicity” value was 9.55% [at 39.1 µM]. With COC(=O)C(C)N(C(=O)c1ccco1)c1c(C)cccc1C (stereo not given) the “activity, negative = cytotoxicity” value was 3.61%. In the case of CC(Cl)CCl (stereo not given), the “activity, negative = cytotoxicity” value was 14.9%. With Brc1ccc(Oc2ccc(Br)cc2Br)c(Br)c1 the “activity, negative = cytotoxicity” value was -11.3%. In the case of Brc1cccc(-c2ccccc2)c1, the “activity, negative = cytotoxicity” value was -12.1% [at 95.3 µM]. In the case of N#CSCc1ccccc1, the “activity, negative = cytotoxicity” value was -20.2% [at 95.3 µM]. With Fc1ccc(C(OCCN2CCN(CCCc3ccccc3)CC2)c2ccc(F)cc2)cc1 the Potency was 29800 nM (active). In the case of Oc1cc(Cl)cc(Cl)c1, the “activity, negative = cytotoxicity” value was 5.36% [at 95.3 µM]. In the case of O=P(Cl)(Cl)Cl, the “activity, negative = cytotoxicity” value was 11% [at 95.3 µM]. In the case of CSC(=O)c1c(C(F)F)nc(C(F)(F)F)c(C(=O)SC)c1CC(C)C, the “activity, negative = cytotoxicity” value was -12.4%. With Cc1nn(-c2cc(NS(C)(=O)=O)c(Cl)cc2Cl)c(=O)n1C(F)F the “activity, negative = cytotoxicity” value was -11.9%. In the case of CN1CCc2cc(Cl)c(O)cc2[C@H]2c3ccccc3CC[C@@H]21, the “activity, negative = cytotoxicity” value was -10%. In the case of [O]=[Cr][O][Cr]=[O], the “activity, negative = cytotoxicity” value was -4.66% [at 95.3 µM]. In the case of [F][Sn]([c]1ccccc1)([c]1ccccc1)[c]1ccccc1, the Potency was 486 nM (active). For c1csc(-c2ccc(-c3cccs3)s2)c1, the “activity, negative = cytotoxicity” value was 20.7%. For CCCCn1cc[n+](C)c1.[Cl][Fe-]([Cl])([Cl])[Cl], the “activity, negative = cytotoxicity” value was -3.84%. In the case of CCOC(=O)CCN(SN(C)C(=O)Oc1cccc2c1OC(C)(C)C2)C(C)C, the “activity, negative = cytotoxicity” value was 25.9%. With N#CCCl the “activity, negative = cytotoxicity” value was 16.9% [at 95.3 µM]. For CCC[CH2][Sn]([CH2]CCC)([CH2]CCC)[O][Sn]([CH2]CCC)([CH2]CCC)[CH2]CCC, the Potency was 377 nM (active). For COP(=S)(OC)Oc1nc(Cl)c(Cl)cc1Cl, the “activity, negative = cytotoxicity” value was -7.74%.
